Reference: the supplement of paper PMC3334620
In all, about 33,000 sequences were measured (“E-score (-0.5 to 0.5)”: median about -0.041, highest 2% from about 0.37 on). Only a selection was taken, and the highest values are over-represented in it overall.

Target: T1, Ecm22 (UniProt Q05958)
T1 sequence: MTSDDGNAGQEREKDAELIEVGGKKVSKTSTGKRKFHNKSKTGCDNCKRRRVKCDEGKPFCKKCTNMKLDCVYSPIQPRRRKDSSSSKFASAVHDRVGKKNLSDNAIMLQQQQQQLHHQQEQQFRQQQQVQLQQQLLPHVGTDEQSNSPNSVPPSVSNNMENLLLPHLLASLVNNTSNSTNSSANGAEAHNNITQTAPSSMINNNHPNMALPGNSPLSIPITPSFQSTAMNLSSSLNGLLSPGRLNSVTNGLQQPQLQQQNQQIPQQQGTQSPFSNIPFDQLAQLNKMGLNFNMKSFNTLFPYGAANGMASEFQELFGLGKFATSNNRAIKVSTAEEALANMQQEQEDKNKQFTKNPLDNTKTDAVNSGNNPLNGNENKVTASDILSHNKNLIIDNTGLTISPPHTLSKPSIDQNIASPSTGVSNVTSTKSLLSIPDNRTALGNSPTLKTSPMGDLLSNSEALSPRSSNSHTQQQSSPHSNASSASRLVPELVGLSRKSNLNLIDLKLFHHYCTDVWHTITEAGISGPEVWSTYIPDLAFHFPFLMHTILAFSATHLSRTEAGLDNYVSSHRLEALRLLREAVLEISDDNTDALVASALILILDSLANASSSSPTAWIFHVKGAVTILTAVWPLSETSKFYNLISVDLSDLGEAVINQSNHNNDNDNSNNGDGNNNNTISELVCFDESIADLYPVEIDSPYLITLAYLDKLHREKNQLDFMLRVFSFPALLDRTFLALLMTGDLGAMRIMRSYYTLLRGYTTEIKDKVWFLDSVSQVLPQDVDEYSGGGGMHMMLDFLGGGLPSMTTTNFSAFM
Assay: PBM E-score (8-mer binding enrichment) (E-score (-0.5 to 0.5)); higher = stronger / more preferred TF binding
Settings: protein concentration: 200 nM; construct: GST-full length
Outline: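 Each ungapped eight-base word and its reverse complement, pooled, received an E-score from the Universal PBM Analysis Suite. Underlying scans, normalised with masliner, recorded fluorescent anti-GST bound to GST-tagged yeast transcription factors. These were applied at about 100-200 nM to universal all-10-mer Agilent arrays double-stranded by primer extension.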

| Sequence | PBM E-score |
| --- | --- |
| TCTAGGAA | -0.0513 |
| GCAGCGCA | -0.0703 |
| AAACTGAC | 0.00573 |
| CGGCCTCC | -0.0189 |
| AAACGACT | 0.437 |
| TGCGTAAA | 0.228 |
| CGGATCGA | 0.219 |
| CCCATTAG | -0.248 |
| ACGAGAAA | 0.375 |
| AAAACGTA | 0.164 |
| GGATCGAA | 0.251 |
| GCACGACA | 0.114 |
| AAGCCCAG | -0.109 |
| CCCTACGG | -0.215 |
| ACCGGATG | 0.0481 |
| CGTACATC | 0.353 |
| TTACGAAA | 0.403 |
| CACGACTG | 0.0526 |
| GTGTCGCA | 0.162 |
| AGTCGTAA | 0.395 |
| GTCATAGA | -0.115 |
| ATCCCACA | -0.176 |
| AACGAGAT | 0.438 |
| AGAGGAAG | -0.167 |
| AGTAAACG | 0.427 |

| Sequence | PBM E-score |
| --- | --- |
| CACGTATG | 0.0729 |
| CTCGTAGC | 0.449 |
| CTAGCGGC | -0.29 |
| AGCAGGGC | -0.0233 |
| TCGCACCA | 0.324 |
| CGCGTATC | 0.232 |
| GATTTCCA | -0.146 |
| AGCGTACC | 0.251 |
| CCTACCTC | -0.0998 |
| AGTATAAC | 0.0917 |
| GATCCACA | -0.13 |
| AACGTCGT | 0.37 |
| ATTCGTGA | -0.00041 |
| ACCGAGCC | 0.245 |
| AGGCCTGA | -0.274 |
| TGTCGTAA | 0.428 |
| ACTACGAC | 0.329 |
| CTCGTATC | 0.478 |
| AGCAACGA | 0.407 |
| AACGAACT | 0.354 |
| AACCAATT | -0.233 |
| ACGTATAC | 0.381 |
| CGTGCGCA | -0.0738 |
| AAACGGTA | 0.287 |
| GGGGACCA | -0.259 |

| Sequence | PBM E-score |
| --- | --- |
| CAGGAACG | 0.463 |
| GACACCTC | 0.148 |
| CCCGCTGA | -0.32 |
| AAAATCAC | -0.0192 |
| TCGAGAAA | 0.0202 |
| ATTACGAC | 0.367 |
| GCTACGGA | 0.232 |
| ACGGTACC | 0.206 |
| GAAGTGTC | -0.055 |
| CGAGTACA | 0.246 |
| TGGTACCA | -0.0735 |
| CGAACGCC | 0.0398 |
| GCACGTGC | -0.0189 |
| ATGCAGAC | -0.0112 |
| GGTTTAAC | 0.0725 |
| AACGACGA | 0.444 |
| ACAACTGT | -0.148 |
| AGGTTTGC | -0.153 |
| GAACGAAC | 0.453 |
| ACGAAACA | 0.335 |
| GTTTACGA | 0.46 |
| TCTGCTCA | -0.168 |
| TGCAAGAA | -0.0877 |
| AATACGAG | 0.457 |
| CGTAGCTC | 0.32 |

| Sequence | PBM E-score |
| --- | --- |
| CACGTTTC | -0.0133 |
| AGTACCGA | 0.0799 |
| ACGTATAT | 0.371 |
| ATGACGTG | -0.166 |
| ACGATGCT | 0.283 |
| ATACGACA | 0.469 |
| CATCAATG | -0.153 |
| CGCACGAA | 0.175 |
| AAGGAACT | -0.0399 |
| CTCCGTAC | 0.386 |
| CCACGATA | 0.0166 |
| GTTAAGCA | -0.0308 |
| CGCAACAA | 0.0504 |
| AAGAGGCT | -0.268 |
| ACACGAGA | 0.265 |
| TTAGGGAA | -0.0515 |
| GACGCCTA | -0.221 |
| GTTACGGA | 0.233 |
| ACCGAGCG | 0.292 |
| GTTTCCTA | 0.0344 |
| ACATTCGT | 0.37 |
| AGGGCGCG | -0.0881 |
| AACGGTAA | 0.267 |
| CAGGGCAG | -0.104 |
| ACGTTCCA | 0.214 |

| Sequence | PBM E-score |
| --- | --- |
| CACGTTCC | 0.201 |
| CTCGGTTA | 0.383 |
| CTTAACGA | 0.432 |
| ACCTTCGG | 0.188 |
| CGGATACG | 0.386 |
| GCAGAGAC | -0.357 |
| ATCAAGGG | -0.149 |
| CCGGATAA | 0.0584 |
| TCGTAAGA | 0.407 |
| ACCCCGGT | 0.00636 |
| AGCGACTA | 0.161 |
| ATGGACAT | -0.107 |
| AGCAATTA | -0.107 |
| GTAAACGA | 0.485 |
| GAACGATA | 0.416 |
| AGCGTTCC | 0.2 |
| TCCGAACA | 0.0654 |
| ATTTCGTC | 0.0861 |
| CGCGCAAA | 0.188 |
| AAACCTTA | 0.0879 |
| CCTAGCCC | -0.222 |
| GGCTGAAA | -0.0667 |
| ACGACGGA | 0.388 |
| AAGATACA | -0.046 |
| CATACGTA | 0.288 |

| Sequence | PBM E-score |
| --- | --- |
| AGGGCTAC | -0.117 |
| CATGTACA | -0.0676 |
| CGAACCCA | 0.167 |
| GCCGTTCA | 0.229 |
| TGAAGTCA | -0.133 |
| GGAGTGCA | 0.0316 |
| CACAATTC | -0.0282 |
| GAATACGA | 0.432 |
| AGGTATAA | 0.211 |
| ACGAGTAG | 0.38 |
| AACCCAGC | -0.207 |
| AGGGACGG | -0.256 |
| GCCGTGCA | -0.305 |
| ACGTATCA | 0.281 |
| CACCGGAC | 0.112 |
| GAGGGATC | -0.0216 |
| CGTCGTTA | 0.374 |
| AGACGGTA | -0.121 |
| ACCCGTAC | 0.374 |
| CACTCGTC | 0.0448 |
| CCTCTCAA | -0.127 |
| GGGTCGAA | -0.0301 |
| CGTTCCTC | 0.452 |
| GAATACGC | 0.152 |
| CCGTCTTA | -0.174 |

| Sequence | PBM E-score |
| --- | --- |
| ACCGATAA | 0.116 |
| GGTGCCAA | -0.179 |
| GAGGCTCA | -0.237 |
| ACTATACT | 0.144 |
| GGATACTA | -0.144 |
| AGTCCGAA | 0.0505 |
| GCACGACC | -0.219 |
| ACGGTCAA | 0.297 |
| AAATTGAA | -0.166 |
| GGTACACC | 0.0576 |
| AACGACAC | 0.421 |
| CTTCGTGA | 0.209 |
| CCTAGGAG | -0.239 |
| ACGGAGCC | -0.084 |
| CAGCTAGA | -0.0476 |
| CCCTCTCC | -0.358 |
| CGTATGAA | 0.415 |
| CTGAAGAC | 0.056 |
| AAACGAAG | 0.457 |
| AATACGCT | 0.121 |
| CTAACGAC | 0.282 |
| ACGACCAC | 0.35 |
| AAAAACGA | 0.323 |
| GAACGACA | 0.456 |
| CTCGTTGA | 0.277 |
